Data on 10 molecules can be found in PubChem BioAssay (NCI).

Structures are written as SMILES. This is part of a sample that, as a whole, favours compounds with a hit. Of some 79,000 tested, about 15% had one in any assay. A number with no mark means an inactive call. Activity calls are given as the source filed them. Rule as the data show it: active = growth inhibition above about 70%; inactive = the rest.

The nature of assay [1]: NCI Yeast Anticancer Drug Screen. Data for the rad50 strain (AID 155).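 Also: 0% = growth of vehicle-only cultures of the same strain.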 The settings on record: S. cerevisiae rad50 strain growth inhibition, active compounds read high. A digest of the protocol: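 Relative growth inhibition (compound vs vehicle) was measured in yeast with a defined repair-gene alteration.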
The nature of assay [2]: NCI Yeast Anticancer Drug Screen. Data for the mec2-1 strain (AID 157). The conditions noted are these: S. cerevisiae mec2-1 strain, active compounds read high. A digest of the protocol: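 Each compound was tested on mec2-1 yeast, a strain altered in DNA damage repair or cell cycle control. Growth inhibition is reported relative to vehicle.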
Assay [3] in a line: NCI Yeast Anticancer Drug Screen. Data for the sgs1 mgt1 strain (AID 161).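 Also: 0% = growth of cultures given vehicle only.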 The settings on record: S. cerevisiae sgs1 mgt1 strain, active compounds read high. The method in brief: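 Genetically altered yeast, compound exposure, growth inhibition relative to vehicle.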
Assay [4] in a line: NCI Yeast Anticancer Drug Screen. Data for the cln2 rad14 strain (AID 165).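 Also: 0% = growth equal to vehicle treated cultures.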 The settings on record: S. cerevisiae cln2 rad14 strain, active compounds read high. A digest of the protocol: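 Test compounds were added to cln2 rad14 yeast cultures; inhibition of growth was then determined by comparison with vehicle treatment.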
A short description of assay [5]: NCI Yeast Anticancer Drug Screen. Data for the bub3 strain (AID 167). The conditions noted are these: S. cerevisiae bub3 mutant strain, active compounds read high. A digest of the protocol:
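Screening used yeast with an engineered genetic alteration affecting cell cycle control. Compound-exposed cultures were compared with vehicle cultures, and reduced growth was taken as inhibition.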

Assay [6] in a line: NCI Yeast Anticancer Drug Screen. Data for the mlh1 rad18 strain (AID 175). The settings on record: S. cerevisiae mlh1 rad18 strain growth inhibition, active compounds read high. A digest of the protocol:
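Inhibition values reflect reduced growth of mutant yeast versus vehicle-treated controls following compound exposure; the mutations affect DNA damage repair.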

[7] abbreviates: at 5.0 µM (retest, dose inferred, filed as 0.5).
Where [8] appears, read: at 50.0 µM (retest, dose inferred, filed as 5.0).

For `CN(C)CCN(C)N=Nc1c(-c2cccs2)n[nH]c1C(F)(F)F`, the growth inhibition in assay [1] (setting [7]) was 98% (active); in assay [1] (setting [8]), 99% (active); in assay [1] (at 50.0 µM), 99.1% (active); in assay [2] (setting [7]), 99% (active); in assay [2] (setting [8]) it was 100% (active); in assay [2] (at 50.0 µM), 99.7% (active). Besides, the growth inhibition is 99% (active) in assay [3] (setting [7]); 100% (active) in assay [3] (setting [8]); 99.6% (active) in assay [3] (at 50.0 µM); 99% (active) in assay [4] (setting [7]); 98% (active) in assay [4] (setting [8]); 99.3% (active) in assay [4] (at 50.0 µM). Also, the growth inhibition was 99% (active) in assay [5] (setting [7]); 99% (active) in assay [5] (setting [8]); 99.5% (active) in assay [5] (at 50.0 µM); 99% (active) in assay [6] (setting [7]); 100% (active) in assay [6] (setting [8]); 99.5% (active) in assay [6] (at 50.0 µM).
As to `Nc1ccc([N+](=O)[O-])cc1Nc1c2ccccc2nc2ccccc12`, the growth inhibition in assay [1] (setting [7]) is 5%; in assay [1] (setting [8]), 15%; in assay [1] (at 50.0 µM), 82.3% (active); in assay [2] (setting [7]), 2%; in assay [2] (setting [8]) it was 5%; in assay [2] (at 50.0 µM), 17.7%. Further, the growth inhibition in assay [3] (setting [7]) is 1%; in assay [3] (setting [8]), 27%; in assay [3] (at 50.0 µM) it was 40%; in assay [4] (setting [7]), -1%; in assay [4] (setting [8]), 34%; in assay [4] (at 50.0 µM), -6.85%. The growth inhibition is -4% in assay [5] (setting [7]); 17% in assay [5] (setting [8]); -43.4% in assay [5] (at 50.0 µM); 2% in assay [6] (setting [7]); 37% in assay [6] (setting [8]); 31.4% in assay [6] (at 50.0 µM).
As for `COc1ccccc1C1(c2ccccc2OC)OC(=O)c2ccccc21`, the growth inhibition was 3% in assay [1] (setting [7]); 14% in assay [1] (setting [8]); 77.8% (active) in assay [1] (at 50.0 µM); -1% in assay [2] (setting [7]); 12% in assay [2] (setting [8]); 60.6% in assay [2] (at 50.0 µM). Also, the growth inhibition in assay [3] (setting [7]) is 3%; in assay [3] (setting [8]) it was -18%; in assay [3] (at 50.0 µM), 80.3% (active); in assay [4] (setting [7]), 1%; in assay [4] (setting [8]), 22%; in assay [4] (at 50.0 µM), 69%. The growth inhibition is -2% in assay [5] (setting [7]); 17% in assay [5] (setting [8]); 77.3% (active) in assay [5] (at 50.0 µM); -6% in assay [6] (setting [7]); 33% in assay [6] (setting [8]); 76% (active) in assay [6] (at 50.0 µM).
Consider `CCCCCCCN(CCCCCCC)CC(O)Cc1cc2c(c3ccccc13)CCCC2` (stereo not given), for which the growth inhibition in assay [1] (setting [7]) was 6%; in assay [1] (setting [8]), 97% (active); in assay [1] (at 50.0 µM), 98.8% (active); in assay [2] (setting [7]), 17%; in assay [2] (setting [8]), 98% (active); in assay [2] (at 50.0 µM), 94.7% (active). The growth inhibition was 36% in assay [3] (setting [7]); 98% (active) in assay [3] (setting [8]); 99.5% (active) in assay [3] (at 50.0 µM); 4% in assay [4] (setting [7]); 97% (active) in assay [4] (setting [8]); 98.7% (active) in assay [4] (at 50.0 µM). The growth inhibition is 3% in assay [5] (setting [7]); 96% (active) in assay [5] (setting [8]); 94.7% (active) in assay [5] (at 50.0 µM); 24% in assay [6] (setting [7]); 97% (active) in assay [6] (setting [8]); 98% (active) in assay [6] (at 50.0 µM).
Turning to `COC1OC(CN=[N+]=[N-])C(OC(=O)c2ccccc2)C(OC(C)=O)C1OC(C)=O` (stereo not given), the growth inhibition in assay [1] (setting [7]) is -3%; in assay [1] (setting [8]) it was -3%; in assay [1] (at 50.0 µM), 7.35%; in assay [2] (setting [7]), -24%; in assay [2] (setting [8]) it was 23%; in assay [2] (at 50.0 µM) it was 9.8%. For the same molecule, the growth inhibition in assay [3] (setting [7]) was -192%; in assay [3] (setting [8]), -1%; in assay [3] (at 50.0 µM), 18.1%; in assay [4] (setting [7]), 2%; in assay [4] (setting [8]) it was -2%; in assay [4] (at 50.0 µM), 0%. Besides, the growth inhibition in assay [5] (setting [7]) is 61%; in assay [5] (setting [8]) it was 73% (active); in assay [5] (at 50.0 µM) it was 80% (active); in assay [6] (setting [7]) it was 13%; in assay [6] (setting [8]) it was 13%; in assay [6] (at 50.0 µM), 18.2%.
Consider `COc1ccc(/C=C2\CCCc3ccccc3C2=O)cc1`, for which the growth inhibition in assay [1] (setting [7]) is -3%; in assay [1] (setting [8]), 33%; in assay [1] (at 50.0 µM), 60.2%; in assay [2] (setting [7]), 2%; in assay [2] (setting [8]), 86% (active); in assay [2] (at 50.0 µM) it was 53.3%. The growth inhibition in assay [3] (setting [7]) was 9%; in assay [3] (setting [8]) it was 86% (active); in assay [3] (at 50.0 µM), 77.7% (active); in assay [4] (setting [7]) it was -12%; in assay [4] (setting [8]), -3%; in assay [4] (at 50.0 µM), 20%. The growth inhibition in assay [5] (setting [7]) is 64%; in assay [5] (setting [8]), 90% (active); in assay [5] (at 50.0 µM), 80.4% (active); in assay [6] (setting [7]), 5%; in assay [6] (setting [8]), 81% (active); in assay [6] (at 50.0 µM) it was 62.2%.
With `CN(C)CCCN=c1c2ccccc2n(O)c2ccccc12`, the growth inhibition in assay [1] (setting [7]) was -8%; in assay [1] (setting [8]), -6%; in assay [1] (at 50.0 µM) it was -27.9%; in assay [2] (setting [7]), -16%; in assay [2] (setting [8]), -19%; in assay [2] (at 50.0 µM) it was -6.95%. Moreover, the growth inhibition in assay [3] (setting [7]) was -16%; in assay [3] (setting [8]) it was -3%; in assay [3] (at 50.0 µM), -32.5%; in assay [4] (setting [7]), 22%; in assay [4] (setting [8]), 20%; in assay [4] (at 50.0 µM), 24.7%. In addition, the growth inhibition was -4% in assay [5] (setting [7]); -20% in assay [5] (setting [8]); -9.35% in assay [5] (at 50.0 µM); -20% in assay [6] (setting [7]); -16% in assay [6] (setting [8]); 8.3% in assay [6] (at 50.0 µM).
For the molecule `Cc1c[nH]c2c(O)cc3c(c12)[C@H](CCl)CN3C(=O)c1cc2cc(NC(=O)Nc3ccc4[nH]c(C(=O)N5C[C@@H](CCl)c6c5cc(O)c5[nH]cc(C)c65)cc4c3)ccc2[nH]1`, the growth inhibition is 38% in assay [1] (setting [7]); 70% (active) in assay [1] (setting [8]); 17.4% in assay [1] (at 50.0 µM); 30% in assay [2] (setting [7]); 63% in assay [2] (setting [8]); 33.6% in assay [2] (at 50.0 µM). The growth inhibition is 33% in assay [3] (setting [7]); 64% in assay [3] (setting [8]); -12.9% in assay [3] (at 50.0 µM); 14% in assay [4] (setting [7]); 34% in assay [4] (setting [8]); -3.3% in assay [4] (at 50.0 µM). In addition, the growth inhibition was 34% in assay [5] (setting [7]); 56% in assay [5] (setting [8]); -0.05% in assay [5] (at 50.0 µM); 78% (active) in assay [6] (setting [7]); 86% (active) in assay [6] (setting [8]); 3.2% in assay [6] (at 50.0 µM).
For `CC(=O)OC1CC2Cc3ccccc3C3(O)COC213` (stereo not given), the growth inhibition in assay [1] (setting [7]) is -1%; in assay [1] (setting [8]), 48%; in assay [1] (at 50.0 µM), 49.2%; in assay [2] (setting [7]), 6%; in assay [2] (setting [8]), 75% (active); in assay [2] (at 50.0 µM), 45.4%. In addition, the growth inhibition in assay [3] (setting [7]) is 6%; in assay [3] (setting [8]) it was 76% (active); in assay [3] (at 50.0 µM), 76.7% (active); in assay [4] (setting [7]), 3%; in assay [4] (setting [8]) it was 17%; in assay [4] (at 50.0 µM) it was 14.1%. The growth inhibition in assay [5] (setting [7]) is -7%; in assay [5] (setting [8]), 59%; in assay [5] (at 50.0 µM) it was 59%; in assay [6] (setting [7]) it was -2%; in assay [6] (setting [8]) it was 83% (active); in assay [6] (at 50.0 µM), 31.1%.
As to `O=C(Sc1c(-c2ccccc2)c(=O)n(-c2ccccc2)c(=S)n1-c1ccccc1)c1cccs1`, the growth inhibition is 37% in assay [1] (setting [7]); 92% (active) in assay [1] (setting [8]); 72.2% (active) in assay [1] (at 50.0 µM); 39% in assay [2] (setting [7]); 95% (active) in assay [2] (setting [8]); 73.1% (active) in assay [2] (at 50.0 µM). For the same molecule, the growth inhibition is 23% in assay [3] (setting [7]); 93% (active) in assay [3] (setting [8]); 77.9% (active) in assay [3] (at 50.0 µM); 25% in assay [4] (setting [7]); 92% (active) in assay [4] (setting [8]); 56% in assay [4] (at 50.0 µM). Moreover, the growth inhibition was 47% in assay [5] (setting [7]); 95% (active) in assay [5] (setting [8]); 84% (active) in assay [5] (at 50.0 µM); 66% in assay [6] (setting [7]); 95% (active) in assay [6] (setting [8]); 77.6% (active) in assay [6] (at 50.0 µM).
